# Assay results from PubChem BioAssay (Tox21).
# Active and inactive are the calls of the source. Where a call stands in place of a potency, no number is given. Calls come from the whole dose curve; as a rule, active = well fitted curve in the direction sought with a large enough effect in the repeat runs; inconclusive = weak or mixed curves; inactive = flat fitted curve, though single readings scatter.
# Test: qHTS assay to test for compound auto fluorescence at 590 nm (red) in HEK293 cell free culture (AID 720683)
# Conditions: cell-free medium autofluorescence, Ex540/Em590 red; series mostly up to 91.3 µM
# Excerpt: U.S. Tox21 Program National Center for Advancing Translational Sciences [NCATS] NIH Chemical Genomics Center [NCGC] U.S. Environmental Protection Agency [EPA] National Institutes of Environmental Health Sciences [NIEHS] National Toxicology Program [NTP] U.S. Food and Drug Administration [FDA] Tox21 Assay Overview: Compound auto fluorescence often interferes with screening of the compound library against various biological targets and signaling pathways. Some of these compounds may have fluorophoric properties. Such properties may interfere with the assay outputs resulting in false positives and/or negatives. To decrease such complications and ensure the compound activities are relevant in terms of biological response, the Tox21 10K compound library was screened for auto fluorescence. From the fluorophores used as reporter signals in our screening assays, the auto fluorescence equivalencies of compounds against three fluorophores have been evaluated: Triamterene, Fluorescein and Rose Bengal sodium for blue, green and red fluorescence, respectively. The fluorescence intensities were measured using Excitation/Emission wavelengths at 405/460nm, 485/535nm and 540/590nm for blue, green and red labels, respectively. This assay includes the red fluorescence data.
# Tox21 Assay Protocol Summary: 5 uL of culture medium (DMEM containing 10% FBS) per well was dispensed into black wall/clear bottom 1536-well plates using a Multidrop Combi Dispenser (ThermoFisher Scientific, Waltham, MA). After 23 nL compound or DMSO vehicle was transferred into assay plate by a pintool work station (Kalypsys, San Diego, CA), fluorescence intensities in the assay plates were measured by an Envision (PerkinElmer, Shelton, CT) plate reader using three labels for measuring blue, green and red fluorescence at […] 460, 535 and 590nm respectively.
row,SMILES,Potency
1,Nc1ccc(Nc2ccccc2)cc1,inactive
2,C=C(C)C(=O)OCCOC(=O)C(=C)C,inactive
3,CCC(C)OC(=O)c1ccc(O)cc1 (stereo not given),inactive
4,CCC(C)CO (stereo not given),inactive
5,Oc1ccc(O)cc1,inactive
6,c1ccc2cc(Nc3ccc(Nc4ccc5ccccc5c4)cc3)ccc2c1,inactive
7,CC(C)=CCC/C(C)=C\CO,inactive
8,CC(C)OB(OC(C)C)OC(C)C,inactive
9,O=P(O)(O)O,inactive
10,COC(=O)CCC(=O)OC,inactive
11,CCCC(=O)O,inactive
12,CCCCc1oc2ccccc2c1C(=O)c1cc(I)c(OCCN(CC)CC)c(I)c1,inactive
13,O=C(c1ccccc1)c1ccccc1O,inactive
14,C[C@]12CC[C@H]3[C@@H](CCC4=CC(=O)CC[C@@]43C)[C@@H]1CC[C@@H]2C(=O)CO,inactive
15,CN(C)CCC=C1c2ccccc2CCc2ccccc21,inactive
16,CCCCOCCOCCOCCO,inactive
17,CC(C)OC=O,inactive
18,CC(C)OC(=O)C(C)(C)Oc1ccc(C(=O)c2ccc(Cl)cc2)cc1,inactive
19,Cc1[nH]c(=O)c(C#N)cc1-c1ccncc1,inactive
20,C#C[C@]1(O)CC[C@H]2[C@@H]3CCc4cc(OC)ccc4[C@H]3CC[C@@]21C,inactive

row,SMILES,Potency
1,CCCc1c(OCCCCc2nn[nH]n2)ccc(C(C)=O)c1O,inactive
2,CCCCC/C=C/C=C/C=O,inactive
3,CC(=O)c1ccccn1,inactive
4,CCCCC(CC)COC(=O)c1ccc(N(C)C)cc1 (stereo not given),inactive
5,Nc1ccc(Cl)cc1Cl,inactive
6,c1cc(N(CC2CO2)CC2CO2)ccc1OCC1CO1 (stereo not given),inactive
7,C#C[C@]1(O)CC[C@H]2[C@@H]3CCC4=Cc5oncc5C[C@]4(C)[C@H]3CC[C@@]21C,inactive
8,COc1c(Cl)c(Cl)c(Cl)c(Cl)c1Cl,inactive
9,O=C1c2cccc(O)c2C(=O)c2c(O)cccc21,inactive
10,CN(C)CCN(Cc1cccs1)c1ccccn1,inactive
11,CC(C)Oc1ccc2c(=O)c(-c3ccccc3)coc2c1,inactive
12,CCCCNS(=O)(=O)c1ccccc1,inactive
13,O=C(/C=C/C=C/c1ccc2c(c1)OCO2)N1CCCCC1,inactive
14,COc1ccc(C(=O)CC(=O)c2ccc(C(C)(C)C)cc2)cc1,inactive
15,Nc1ccccc1N,inactive
16,COC(C)COC(C)COC(C)CO (stereo not given),inactive
17,CC(CCC(=O)O)(c1ccc(O)cc1)c1ccc(O)cc1,inactive
18,c1ccc2c(c1)Oc1ccccc1S2,inactive
19,CC1=CC2C3CC(C=C3C)C2C1 (stereo not given),inactive
20,CC(=O)Oc1ccccc1C(=O)Nc1ncc([N+](=O)[O-])s1,inactive
